Source: PubChem BioAssay (EPA / NIEHS)
Results filed as inconclusive are left out. The source made the active and inactive calls. How the source made its calls, unless noted: active means hit-call score of the fitted dose curve at least 0.9, where 1 is the maximum; inactive means score below 0.9.

Columns and labels:
[1] = ATG_TCF_b_cat_CIS: Attagene CIS-FACTORIAL HepG2 Assay for human T-Cell-Factor with beta-catenin (TCF/b-cat) (AID 2282965); settings: HepG2 TCF/beta-catenin cis-reporter transcription, actives raise or lower the signal
Method in brief: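 Cells of the HepG2 line carry transiently transfected reporter units whose promoters respond to endogenous factors. Twenty-four hours post-dosing, reporter mRNA induction is measured by fluorescent RT-PCR and capillary electrophoresis, with DMSO as baseline.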

[2] = ATG_TAL_CIS: Attagene CIS-FACTORIAL HepG2 Assay for human TAL Basal Promoter (AID 2282966); settings: HepG2 Attagene cis-factorial TAL promoter reporter; actives raise or lower the signal;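 further: background control endpoint measuring basal TAL promoter reporter mRNA not a specific factor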
Method in brief: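 HepG2, transient MRTU transfection, 24 h compound exposure; RNA → oligo(dT) RT → PCR → 6-FAM primer extension → HpaI digest → CE fluorescence. Bidirectional curve fit vs DMSO. Background-control readout.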

[3] = ATG_TGFb_CIS: Attagene CIS-FACTORIAL HepG2 Assay for human Transforming Growth Factor (TGF) (AID 2282967); settings: HepG2 Attagene CIS TGFb reporter, mRNA transcription; actives raise or lower the signal
Method in brief: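 Transient MRTU transfection of HepG2 (FuGene 6). Dose 24 h. TriZol RNA, oligo(dT) RT, PCR, 6-FAM primer extension, HpaI cut, CE. Bidirectional fit, DMSO = baseline.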

[4] = ATG_VDRE_CIS: Attagene CIS-FACTORIAL HepG2 Assay for human Vitamin D Receptor Element (VDRE) (AID 2282968); settings: HepG2 VDRE cis-reporter transcription, actives raise or lower the signal
Method in brief: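 Compounds were applied for 24 h to HepG2 cells transfected with promoter-regulated reporter units. Total RNA was reverse-transcribed, and reporter amplicons were fluorescently labelled and sized by capillary electrophoresis.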

[5] = biological target: X-box-binding protein 1 (Homo sapiens) (UniProt P17861); assay: ATG_Xbp1_CIS: Attagene CIS-FACTORIAL HepG2 Assay for human X-box Binding Protein 1 (XBP1) (AID 2282972); settings: HepG2 XBP1 cis-element reporter, Attagene multiplex; actives raise or lower the signal
Chain of X-box-binding protein 1 (Homo sapiens) (P17861 whole entry, looked up): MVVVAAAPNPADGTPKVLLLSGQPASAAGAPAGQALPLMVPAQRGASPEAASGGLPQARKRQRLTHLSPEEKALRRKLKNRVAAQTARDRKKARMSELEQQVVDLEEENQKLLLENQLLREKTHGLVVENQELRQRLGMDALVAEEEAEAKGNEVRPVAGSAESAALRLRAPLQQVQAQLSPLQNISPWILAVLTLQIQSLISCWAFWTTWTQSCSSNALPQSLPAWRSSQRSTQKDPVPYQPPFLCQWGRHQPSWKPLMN
Method in brief: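 Multiplexed cis-reporter readout in transfected HepG2 liver cells. Exposure lasted 24 hours. Activity in either direction was fitted against DMSO as negative control and baseline.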

[6] = biological target: Oxysterols receptor LXR-alpha (Homo sapiens) (UniProt Q13133); assay: ATG_LXRa_TRANS: Attagene TRANS-FACTORIAL HepG2 Assay for human Liver X Receptor alpha (LXRa) (AID 2282980; active means hit-call score of the fitted dose curve at least 0.9, where 1 is the maximum); settings: HepG2 Attagene TRANS reporter, LXRa transactivation
Chain of Oxysterols receptor LXR-alpha (Homo sapiens) (Q13133 whole entry, looked up, the tested form may be a part): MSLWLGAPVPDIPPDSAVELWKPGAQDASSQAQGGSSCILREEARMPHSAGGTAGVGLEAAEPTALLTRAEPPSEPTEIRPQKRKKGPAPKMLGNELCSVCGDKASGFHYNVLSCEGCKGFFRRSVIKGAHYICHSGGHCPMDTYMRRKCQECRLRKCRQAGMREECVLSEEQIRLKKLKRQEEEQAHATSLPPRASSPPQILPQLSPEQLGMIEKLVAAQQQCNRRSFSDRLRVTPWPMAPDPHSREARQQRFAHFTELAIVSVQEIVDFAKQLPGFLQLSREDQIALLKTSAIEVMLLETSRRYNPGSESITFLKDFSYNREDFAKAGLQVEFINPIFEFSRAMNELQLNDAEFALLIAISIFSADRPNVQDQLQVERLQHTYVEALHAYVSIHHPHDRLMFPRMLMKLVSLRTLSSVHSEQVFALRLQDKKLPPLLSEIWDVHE
Method in brief: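 Read-out: reporter transcript levels by RT-PCR plus capillary electrophoresis, fluorescence intensity. Transiently transfected HepG2, exogenous NR-GAL4 chimera, GAL4-UAS reporters; 24 h compound exposure. Activity = increase over DMSO negative control.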

[7] = biological target: Oxysterols receptor LXR-beta (Homo sapiens) (UniProt P55055); assay: ATG_LXRb_TRANS: Attagene TRANS-FACTORIAL HepG2 Assay for human Liver X Receptor beta (LXRb) (AID 2282981; active means hit-call score of the fitted dose curve at least 0.9, where 1 is the maximum); settings: HepG2 Attagene TRANS GAL4-LXRb reporter, mRNA
Chain of Oxysterols receptor LXR-beta (Homo sapiens) (P55055 whole entry, looked up, the tested form may be a part): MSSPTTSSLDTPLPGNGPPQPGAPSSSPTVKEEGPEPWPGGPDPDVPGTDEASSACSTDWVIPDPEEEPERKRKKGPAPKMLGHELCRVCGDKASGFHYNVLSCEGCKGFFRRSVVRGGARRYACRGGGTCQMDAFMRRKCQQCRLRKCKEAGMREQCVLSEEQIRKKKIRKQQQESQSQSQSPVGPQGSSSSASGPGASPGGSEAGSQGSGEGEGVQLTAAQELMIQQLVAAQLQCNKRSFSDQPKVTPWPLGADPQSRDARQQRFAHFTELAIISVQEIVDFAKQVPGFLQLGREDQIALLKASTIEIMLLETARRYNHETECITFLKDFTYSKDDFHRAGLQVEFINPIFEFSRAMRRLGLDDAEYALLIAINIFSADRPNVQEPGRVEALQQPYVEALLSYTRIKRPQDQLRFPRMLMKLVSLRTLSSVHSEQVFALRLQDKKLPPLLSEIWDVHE
Method in brief: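 Multiplexed reporter assay, HepG2, 24 h dosing. Fluorescence of labelled RT-PCR products after capillary electrophoresis gives transcript level; positive fitting direction relative to DMSO.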

[8] = biological target: Hepatocyte nuclear factor 4-alpha (Homo sapiens) (UniProt P41235); assay: ATG_HNF4a_TRANS: Attagene TRANS-FACTORIAL HepG2 Assay for human Hepatocyte Nuclear Factor 4 alpha (HNF4a) (AID 2282982; active means hit-call score of the fitted dose curve at least 0.9, where 1 is the maximum); settings: HepG2 HNF4a transactivation reporter, mRNA readout
Chain of Hepatocyte nuclear factor 4-alpha (Homo sapiens) (P41235 whole entry, looked up, the tested form may be a part): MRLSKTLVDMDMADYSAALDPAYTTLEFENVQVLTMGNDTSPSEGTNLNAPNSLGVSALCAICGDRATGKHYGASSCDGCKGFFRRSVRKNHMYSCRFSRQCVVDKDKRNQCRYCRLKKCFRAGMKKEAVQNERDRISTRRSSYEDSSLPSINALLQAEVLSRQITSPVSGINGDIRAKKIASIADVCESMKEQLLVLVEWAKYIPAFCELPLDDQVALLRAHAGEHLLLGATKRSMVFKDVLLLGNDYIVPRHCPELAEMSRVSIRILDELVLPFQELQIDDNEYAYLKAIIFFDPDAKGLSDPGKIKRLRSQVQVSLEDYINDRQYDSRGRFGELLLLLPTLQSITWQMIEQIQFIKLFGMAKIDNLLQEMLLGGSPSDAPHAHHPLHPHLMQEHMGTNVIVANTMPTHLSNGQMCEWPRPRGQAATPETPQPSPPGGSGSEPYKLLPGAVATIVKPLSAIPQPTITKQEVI
Method in brief: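 Endpoint reflects transcriptional activation of a GAL4-UAS reporter by an HNF4a-GAL4 chimera in transfected HepG2 cells, 24 h post-dosing. Fluorescence from RT-PCR products separated by capillary electrophoresis; DMSO baseline.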

[9] = ATG_M_06_TRANS: Attagene TRANS-FACTORIAL HepG2 Assay for M06 Transcription Factor (Internal Marker) (AID 2282983; active means hit-call score of the fitted dose curve at least 0.9, where 1 is the maximum); settings: HepG2 Attagene TRANS M06 internal marker reporter
Method in brief: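 Read-out: fluorescent reporter cDNA fragments resolved by capillary electrophoresis after RT-PCR and HpaI cut. Source cells were HepG2 carrying transfected multi-reporter GAL4 constructs, dosed 24 h. Increase over DMSO control analysed.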

[10] = biological target: Nuclear receptor subfamily 4 group A member 2 (Homo sapiens) (UniProt P43354); assay: ATG_NURR1_TRANS: Attagene TRANS-FACTORIAL HepG2 Assay for human Nuclear Receptor Related Protein 1 (NURR1) (AID 2282985; active means hit-call score of the fitted dose curve at least 0.9, where 1 is the maximum); settings: HepG2 Attagene TRANS reporter, mRNA readout
Chain of Nuclear receptor subfamily 4 group A member 2 (Homo sapiens) (P43354 whole entry, looked up): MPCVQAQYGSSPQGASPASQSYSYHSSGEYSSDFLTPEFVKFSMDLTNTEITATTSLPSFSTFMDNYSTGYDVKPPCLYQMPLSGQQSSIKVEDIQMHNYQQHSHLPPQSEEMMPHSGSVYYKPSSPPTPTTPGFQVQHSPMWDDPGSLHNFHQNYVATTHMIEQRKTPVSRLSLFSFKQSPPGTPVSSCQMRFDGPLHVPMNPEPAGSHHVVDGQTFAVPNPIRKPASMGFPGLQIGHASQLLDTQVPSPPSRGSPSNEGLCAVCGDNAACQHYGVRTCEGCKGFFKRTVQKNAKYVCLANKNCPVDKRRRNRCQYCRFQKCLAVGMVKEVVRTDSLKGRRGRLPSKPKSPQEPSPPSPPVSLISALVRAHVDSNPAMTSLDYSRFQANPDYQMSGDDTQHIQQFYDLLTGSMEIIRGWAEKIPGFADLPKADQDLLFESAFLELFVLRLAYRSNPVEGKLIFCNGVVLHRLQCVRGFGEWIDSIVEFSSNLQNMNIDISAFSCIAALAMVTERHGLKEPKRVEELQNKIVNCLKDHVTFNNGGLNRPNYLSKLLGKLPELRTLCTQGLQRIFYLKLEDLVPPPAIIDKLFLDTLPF
Method in brief: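 Endpoint: reporter mRNA increase relative to DMSO. HepG2 cells transfected with reporter units, treated 24 h; RNA processed by RT-PCR, labelling, HpaI digestion and capillary electrophoresis.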

[11] = biological target: Transcriptional activator Myb (Homo sapiens) (UniProt P10242); assay: ATG_Myb_CIS: Attagene CIS-FACTORIAL HepG2 Assay for human Myeloblastosis (Myb) Proto-Oncogene Transcription Factor (AID 2282986); settings: HepG2 Attagene CIS-FACTORIAL Myb reporter transcription; actives raise or lower the signal
Chain of Transcriptional activator Myb (Homo sapiens) (P10242 whole entry, looked up): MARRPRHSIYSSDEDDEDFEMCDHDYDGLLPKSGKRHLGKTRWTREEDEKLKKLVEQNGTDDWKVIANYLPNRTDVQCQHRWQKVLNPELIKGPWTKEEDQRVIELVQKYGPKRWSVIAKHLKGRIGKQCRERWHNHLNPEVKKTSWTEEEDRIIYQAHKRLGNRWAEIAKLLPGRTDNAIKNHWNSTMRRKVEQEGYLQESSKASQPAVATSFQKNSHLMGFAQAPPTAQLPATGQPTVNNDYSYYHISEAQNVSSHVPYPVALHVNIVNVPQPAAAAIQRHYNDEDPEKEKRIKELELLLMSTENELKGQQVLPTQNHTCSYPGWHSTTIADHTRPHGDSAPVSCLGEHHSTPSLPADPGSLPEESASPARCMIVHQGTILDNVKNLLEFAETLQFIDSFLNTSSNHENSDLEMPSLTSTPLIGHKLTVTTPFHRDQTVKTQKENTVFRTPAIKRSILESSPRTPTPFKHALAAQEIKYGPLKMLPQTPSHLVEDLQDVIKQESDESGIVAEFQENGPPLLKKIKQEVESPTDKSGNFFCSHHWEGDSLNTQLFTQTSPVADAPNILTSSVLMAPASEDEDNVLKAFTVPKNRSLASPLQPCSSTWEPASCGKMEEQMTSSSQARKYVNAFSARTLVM
Method in brief: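 In this HepG2 transient-transfection format, cis-regulated reporter mRNA is quantified 24 h post-dosing by RT-PCR with capillary electrophoresis, fitted bidirectionally to DMSO baseline.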

[12] = ATG_GAL4_TRANS: Attagene TRANS-FACTORIAL HepG2 Assay for GAL4 (Internal Marker) (AID 2282976; active means hit-call score of the fitted dose curve at least 0.9, where 1 is the maximum); settings: HepG2 Attagene TRANS GAL4 internal marker reporter
Method in brief: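 RT-PCR/capillary electrophoresis readout of reporter mRNA. HepG2, transient MRTU transfection (GAL4-UAS reporters), 24 h compound exposure. Background-control endpoint, positive direction vs DMSO baseline.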

[13] = biological target: Bile acid receptor (Homo sapiens) (UniProt Q96RI1); assay: ATG_FXR_TRANS: Attagene TRANS-FACTORIAL HepG2 Assay for Farnesoid X Receptor (FXR) (AID 2282979; active means hit-call score of the fitted dose curve at least 0.9, where 1 is the maximum;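 further: hits raise reporter mRNA above DMSO so AC50 marks FXR activation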); settings: HepG2 Attagene TRANS FXR-GAL4 reporter transcription
Chain of Bile acid receptor (Homo sapiens) (Q96RI1 whole entry, looked up, the tested form may be a part): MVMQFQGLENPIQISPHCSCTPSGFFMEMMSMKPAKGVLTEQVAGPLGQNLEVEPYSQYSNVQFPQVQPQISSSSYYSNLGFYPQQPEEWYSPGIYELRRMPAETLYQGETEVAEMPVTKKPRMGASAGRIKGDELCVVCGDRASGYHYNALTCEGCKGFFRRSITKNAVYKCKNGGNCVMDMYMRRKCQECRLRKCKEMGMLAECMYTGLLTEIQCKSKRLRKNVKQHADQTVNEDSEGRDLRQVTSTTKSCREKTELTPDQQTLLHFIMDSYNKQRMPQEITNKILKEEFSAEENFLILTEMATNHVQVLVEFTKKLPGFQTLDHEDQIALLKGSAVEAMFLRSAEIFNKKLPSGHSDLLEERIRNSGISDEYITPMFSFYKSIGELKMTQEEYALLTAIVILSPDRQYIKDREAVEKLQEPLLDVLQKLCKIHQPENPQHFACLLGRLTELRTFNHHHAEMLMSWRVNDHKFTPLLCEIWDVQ
Method in brief: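 Read-out: fluorescent reporter transcripts quantified by capillary electrophoresis after RT-PCR of total RNA. Source cells were HepG2 transiently carrying chimeric NR-GAL4 plus GAL4-UAS reporter units, dosed 24 h. Activity fitted upward relative to DMSO baseline.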

[14] = biological target: Estrogen-related receptor gamma (Homo sapiens) (UniProt P62508); assay: ATG_ERRg_TRANS: Attagene TRANS-FACTORIAL HepG2 Assay for human Estrogen-Related Receptor gamma (ERRg) (AID 2282977; active means hit-call score of the fitted dose curve at least 0.9, where 1 is the maximum;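 further: hits increase reporter signal over DMSO so potencies reflect activators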); settings: HepG2 Attagene TRANS reporter, ERRg transactivation
Chain of Estrogen-related receptor gamma (Homo sapiens) (P62508 whole entry, looked up, the tested form may be a part): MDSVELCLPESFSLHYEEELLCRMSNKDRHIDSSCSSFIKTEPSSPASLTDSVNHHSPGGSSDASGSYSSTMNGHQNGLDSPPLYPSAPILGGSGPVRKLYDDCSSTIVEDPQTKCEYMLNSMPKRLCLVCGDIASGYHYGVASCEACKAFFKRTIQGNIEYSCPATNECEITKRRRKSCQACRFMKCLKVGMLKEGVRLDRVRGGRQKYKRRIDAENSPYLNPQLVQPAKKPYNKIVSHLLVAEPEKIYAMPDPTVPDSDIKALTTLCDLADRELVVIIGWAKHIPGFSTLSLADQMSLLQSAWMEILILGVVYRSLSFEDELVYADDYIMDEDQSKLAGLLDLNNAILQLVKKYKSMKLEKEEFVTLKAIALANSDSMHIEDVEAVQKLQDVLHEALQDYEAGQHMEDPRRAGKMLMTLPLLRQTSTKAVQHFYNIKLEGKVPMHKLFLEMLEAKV
Method in brief: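 Induction of reporter transcripts through a chimeric NR-Gal4 protein is quantified in transfected human HepG2 liver cells after 24 h chemical exposure, using RT-PCR with capillary electrophoresis detection and DMSO as baseline.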

[15] = ATG_M_32_TRANS: Attagene TRANS-FACTORIAL HepG2 Assay for M32 Transcription Factor (Internal Marker) (AID 2282984; active means hit-call score of the fitted dose curve at least 0.9, where 1 is the maximum;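 further: transcript level of a background control reporter unit measured by RT-PCR and capillary electrophoresis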); settings: HepG2 Attagene TRANS M32 internal marker reporter
Method in brief: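 Internal-marker readout from a multiplexed transcription reporter panel. HepG2 cells were transfected with GAL4-UAS reporter units, treated 24 hours, and reporter transcript levels determined by fluorescence after RT-PCR and capillary separation.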

[16] = ATG_M_19_TRANS: Attagene TRANS-FACTORIAL HepG2 Assay for M19 Transcription Factor (Internal Marker) (AID 2282974; active means hit-call score of the fitted dose curve at least 0.9, where 1 is the maximum); settings: HepG2 Attagene TRANS-FACTORIAL M19 internal marker reporter
Method in brief: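 Using RT-PCR and capillary electrophoresis, reporter mRNA from transiently transfected human HepG2 cells was quantified following 24 h exposure; activity was fitted in the positive direction against DMSO.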

[17] = biological target: Nuclear receptor subfamily 1 group I member 3 (Homo sapiens) (UniProt Q14994); assay: ATG_CAR_TRANS: Attagene TRANS-FACTORIAL HepG2 Assay for human Constitutive Androstane Receptor (CAR) (AID 2282969; active means hit-call score of the fitted dose curve at least 0.9, where 1 is the maximum;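 further: activators raise reporter mRNA above DMSO so AC50 marks induction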); settings: HepG2 Attagene TRANS-FACTORIAL CAR reporter
Chain of Nuclear receptor subfamily 1 group I member 3 (Homo sapiens) (Q14994 whole entry, looked up, the tested form may be a part): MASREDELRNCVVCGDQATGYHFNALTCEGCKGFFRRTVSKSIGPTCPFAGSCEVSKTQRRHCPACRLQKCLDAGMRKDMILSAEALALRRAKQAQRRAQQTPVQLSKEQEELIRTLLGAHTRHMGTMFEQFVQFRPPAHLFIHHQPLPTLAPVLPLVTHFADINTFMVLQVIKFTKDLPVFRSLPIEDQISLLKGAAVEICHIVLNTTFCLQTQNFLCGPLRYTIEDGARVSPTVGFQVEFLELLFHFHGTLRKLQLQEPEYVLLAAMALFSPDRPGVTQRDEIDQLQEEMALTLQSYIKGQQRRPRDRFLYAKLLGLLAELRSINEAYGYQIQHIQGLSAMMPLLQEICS
Method in brief: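 Transiently transfected HepG2, multiplex TRANS reporters (CAR-Gal4 chimera driving GAL4-UAS reporter). 24 h dosing. Readout: reporter transcript by RT-PCR + capillary electrophoresis, fluorescence intensity; positive direction vs DMSO.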

[18] = biological target: Estrogen receptor (Homo sapiens) (UniProt P03372); assay: ATG_ERa_TRANS: Attagene TRANS-FACTORIAL HepG2 Assay for human Estrogen Receptor alpha (ERa) (AID 2282970; active means hit-call score of the fitted dose curve at least 0.9, where 1 is the maximum); settings: HepG2 Attagene TRANS ERa GAL4 reporter, mRNA
Chain of Estrogen receptor (Homo sapiens) (P03372 whole entry, looked up, the tested form may be a part): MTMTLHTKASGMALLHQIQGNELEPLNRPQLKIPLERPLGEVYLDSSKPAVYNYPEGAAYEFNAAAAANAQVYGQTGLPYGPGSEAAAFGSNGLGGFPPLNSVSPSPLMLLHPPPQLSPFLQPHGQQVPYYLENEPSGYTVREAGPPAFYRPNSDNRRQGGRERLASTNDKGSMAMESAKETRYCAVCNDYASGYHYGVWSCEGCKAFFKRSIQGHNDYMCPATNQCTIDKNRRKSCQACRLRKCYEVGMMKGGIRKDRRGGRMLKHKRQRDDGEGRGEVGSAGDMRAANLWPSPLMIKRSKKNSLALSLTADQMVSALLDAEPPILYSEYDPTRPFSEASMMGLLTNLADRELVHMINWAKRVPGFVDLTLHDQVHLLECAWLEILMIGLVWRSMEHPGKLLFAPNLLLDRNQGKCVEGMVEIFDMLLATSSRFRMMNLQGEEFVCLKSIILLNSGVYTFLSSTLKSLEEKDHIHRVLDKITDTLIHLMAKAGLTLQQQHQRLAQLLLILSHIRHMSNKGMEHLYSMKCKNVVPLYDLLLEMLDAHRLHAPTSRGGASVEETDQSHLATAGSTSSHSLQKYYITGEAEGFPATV
Method in brief: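 Reporter mRNA induction after 24 hours, detected by fluorescent RT-PCR and capillary electrophoresis, gives the read-out. Cells are HepG2 transiently transfected with GAL4-UAS reporter transcription units responding to chimeric NR-Gal4. Activity is taken as gain of signal over DMSO baseline.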

[19] = biological target: Glucocorticoid receptor (Homo sapiens) (UniProt P04150); assay: ATG_GR_TRANS: Attagene TRANS-FACTORIAL HepG2 Assay for human Glucocorticoid Receptor (GR) (AID 2282978; active means hit-call score of the fitted dose curve at least 0.9, where 1 is the maximum;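 further: activators score as hits since higher reporter transcript over DMSO is fitted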); settings: HepG2 Attagene TRANS GR reporter, mRNA transcription
Method in brief: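 Exogenous NR-GAL4 fusion activity was assessed through induced GAL4-UAS reporter transcripts in transfected human HepG2 cells, quantified after 24 h by RT-PCR and fluorescent capillary electrophoresis with DMSO as baseline.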

Measured: AC50

CCCCCCCCOC(C)=O
not listed: [12] | [13] | [14] | [15] | [16] | [17] | [18] | [19]
inactive: all other assays above

C=CCOCC(O)CO (centres undefined)
active: [11] 152 µM
inactive: [1] | [2] | [3] | [4] | [5] | [12] | [13] | [6] | [8] | [9]

CC1=CC[C@@H]2C[C@H]1C2(C)C
inactive: [1] | [2] | [3] | [4] | [5] | [6] | [7] | [10] | [11]

ClCCOCCOCCCl
not listed: [6] | [9] | [13] | [15] | [16] | [17] | [18] | [19]
inactive: all other assays above

CNC(=C[N+](=O)[O-])NCCSCc1ccc(CN(C)C)o1
not listed: [8] | [9] | [13] | [14] | [16] | [17] | [18] | [19]
inactive: all other assays above

CC1(C)CC(=O)CC(C)(C)N1
not listed: [8] | [13] | [14] | [15] | [16] | [17] | [18] | [19]
inactive: all other assays above

C[N+](C)(C)CCO
inactive: [1] | [2] | [3] | [4] | [5] | [16] | [7] | [8] | [11]

Cc1ccncc1
inactive: [1] | [2] | [3] | [4] | [5] | [16] | [11]

O=Cc1ccccc1O
not listed: [9] | [12] | [13] | [14] | [15] | [17] | [18] | [19]
inactive: all other assays above

CCCCCCCCCCCCCC(=O)OCC
not listed: [8] | [12] | [13] | [14] | [17] | [18] | [19]
inactive: all other assays above

CC(=O)c1cccnc1
inactive: [1] | [2] | [3] | [4] | [5] | [16] | [7] | [11]

CCCCCCCCOC(=O)c1ccc(O)cc1
active: [18] 5.53 µM
not listed: [4] | [7] | [13] | [14] | [15]
inactive: all other assays above

CC(C)CCCC(C)(C)O
inactive: [1] | [2] | [3] | [4] | [5] | [12] | [6] | [15] | [11]
